Measured values published in PubChem BioAssay AID624305 (National Center for Advancing Translational Sciences (NCATS), 2012).
Results filed as inconclusive are left out. Unmarked numbers belong to inactive results. The source made the active and inactive calls. The call rests on the fitted dose curve; in most records, active means well fitted activation curve with a large enough effect; inconclusive means small, poorly fitted or top-dose-only effect; inactive means no such curve, though single readings can be large or run the other way.

Assay: qHTS assay for re-activators of p53 using a Luc reporter: Hit Validation; further: nearly all actives have a fitted effect of over 75% in size; on activation: 0% is about no effect
Procedure, shortened: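 H1299 (p53-null) cells stably carrying p53-A138V and a BP100-luciferase reporter, 1000 cells/well, treated 24 h at 37 deg C. Compounds at several concentrations, 1:5 dilution; nocodazole control; luminescence read after 10 min with detection reagent.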
Potency means the concentration at half of the fitted maximal effect.

Structure (SMILES): O=C(NNC(=O)c1ccc(Cl)cc1Cl)c1ccncc1
- activation: -28.8% [at 9.22 µM]

Structure (SMILES): c1ccc(-c2nnc(-c3ccccn3)nc2NC2CCCCC2)cc1
- Potency: 18.4 µM (active)

Structure (SMILES): Cc1ccc(-c2nc(-c3cccnc3)no2)c(C)c1
- Potency: 4.61 µM (active)

Structure (SMILES): C/C(=C\C(=O)c1ccccc1)Nc1ccc2c(c1)OCO2
- Potency: 2.91 µM (active)

Structure (SMILES): CC(C)(C)OC(=O)N1CCC(C(=O)Nc2ccc3c(c2)CCC3)CC1
- Potency: 23.1 µM (active)

Structure (SMILES): CC(OC(=O)c1cccc([N+](=O)[O-])c1)C(=O)N1CCc2ccccc21 (configuration not stated)
- Potency: inactive

Structure (SMILES): COCC(C)NC(=O)C1CC(=O)N(c2ccc(C)cc2)C1 (configuration not stated)
- activation: -21.3% [at 9.22 µM]

Structure (SMILES): COc1ccc(CCC(=O)Nc2ccc(-c3noc(-c4ccc(OC)c(OC)c4)n3)cc2)cc1
- Potency: inactive

Structure (SMILES): c1ccc(-c2ccc(-c3ccccn3)nn2)nc1
- Potency: 0.082 µM (active)

Structure (SMILES): CC(=O)/C=C(\C)Nc1ccc(-c2cnc(-c3ccccc3)o2)cc1
- Potency: 2.59 µM (active)

Structure (SMILES): O=C(c1cccc(S(=O)(=O)NCc2ccc3c(c2)OCO3)c1)N1CCCC1
- Potency: inactive

Structure (SMILES): O=C(N/N=C/c1cccs1)c1n[nH]c2c1CCC2
- Potency: 0.517 µM (active)

Structure (SMILES): O=C(Nc1ccc(COc2ccccc2)cc1)c1cccc([N+](=O)[O-])c1
- Potency: inactive

Structure (SMILES): Cc1occc1C(=O)NNC(=S)Nc1ccccc1C(F)(F)F
- Potency: 13 µM (active)

Structure (SMILES): Cc1ccc2c(c1)CCCN2C(=O)Nc1ccc2c(c1)OCO2
- Potency: inactive

Structure (SMILES): CN(C)c1cccc(C(=O)NNC(=O)CN2C(=O)C3CC=CCC3C2=O)c1 (configuration not stated)
- Potency: 2.31 µM (active)

Structure (SMILES): Cc1ccc(-c2nnc(Oc3cccc(C)c3)c3ccccc23)cc1
- Potency: 7.31 µM (active)

Structure (SMILES): O=C(/C=C/c1cnc2ccccc2n1)NC12CC3CC(CC(C3)C1)C2
- Potency: 9.2 µM (active)

Structure (SMILES): COc1ccc([N+](=O)[O-])cc1NC(=O)C1CCCCC1C(=O)O (configuration not stated)
- Potency: inactive

Structure (SMILES): O=C1CCCC(O)=C1N=Nc1c(Cl)cc(Cl)cc1Cl
- Potency: inactive

Structure (SMILES): O=C(CC1SC(N2CCCC2)=NC1=O)Nc1ccc(C(=O)Nc2ncccc2O)cc1 (configuration not stated)
- Potency: 16.4 µM (active)

Structure (SMILES): Cc1c(/C(O)=C2/C(=O)C(=O)N(Cc3cccnc3)C2c2cccs2)cnn1-c1ccccc1 (configuration not stated)
- Potency: 8.2 µM (active)

Structure (SMILES): Cc1ccc(/C=N/NC(=O)c2cccs2)s1
- Potency: 5.8 µM (active)

Structure (SMILES): Cc1cccc(NC(=O)/C=C/c2ccc([N+](=O)[O-])s2)c1
- Potency: inactive

Structure (SMILES): O=C1CCCC(O)=C1N=Nc1ccc2c(c1)OCO2
- Potency: 23.1 µM (active)

Structure (SMILES): COc1ccc(C(C)(C)C)cc1NC(=O)Nc1ccc2c(c1)OCO2
- Potency: inactive

Structure (SMILES): Cc1ccc(S(=O)(=O)NCCOc2nc(N(C)C)nc(N3CCOCC3)n2)cc1
- Potency: inactive

Structure (SMILES): CC(=O)Nc1ccc(Nc2cc(C)nc3c(-c4ccccc4)cnn23)cc1
- Potency: 0.116 µM (active)

Structure (SMILES): Cc1ccc(S(=O)(=O)NCC(=O)NCC(=O)N2CCC(C)CC2)cc1
- Potency: inactive

Structure (SMILES): Cc1cc(N2CCCCC2)n2ncc(-c3ccc(Cl)cc3)c2n1
- Potency: 0.82 µM (active)

Structure (SMILES): CCOc1ccc(NS(=O)(=O)c2ccc(C(=O)NC3CCN(Cc4ccccc4)CC3)cc2)cc1
- Potency: inactive

Structure (SMILES): Cc1cc(C(=O)Cn2nnc3ccccc3c2=O)c(C)n1Cc1cccs1
- Potency: 0.259 µM (active)

Structure (SMILES): O=c1c2ccccc2oc2ccc(-c3ccc4cc[nH]c4c3)cc12
- Potency: 0.411 µM (active)

Structure (SMILES): N#C/C(Cn1c[n+](NC(=O)Nc2ccccc2)cn1)=N/O
- Potency: inactive

Structure (SMILES): COc1ccc(-c2nnc(-c3ccc(Br)o3)o2)cc1OC
- Potency: inactive

Structure (SMILES): Cc1ccc(S(=O)(=O)CNC(=O)c2ccccc2)cc1
- Potency: inactive

Structure (SMILES): Cc1ccc2c(c1)sc1nc(=O)n(-c3cccc(Cl)c3)c(=O)n12
- Potency: 8.2 µM (active)
